ChEMBL document CHEMBL3988442, “University of Dundee, Small-Polar-MMV Screening Library” (2021)
For some assays here: Results with a measured potency or affinity are listed apart.

Tests used:
Design in all cases: scale not given: direction of the effect not stated beside the values
[1] = biological target: Protein translocase subunit SecA (Escherichia coli (strain K12)) (UniProt P10408); assay: Assay to Identify E. coli SecA ATPase Inhibitors; type: functional; conditions: 30 µM
[2] = biological target: T1, Ubiquitin-activating enzyme e1, putative (Leishmania donovani (strain BPK282A1)) (UniProt E9BSI1); assay: Leishmania donovani Ubiquitin Activating Enzyme (LdE1); type: functional; conditions: 30 µM
T1 sequence (whole entry): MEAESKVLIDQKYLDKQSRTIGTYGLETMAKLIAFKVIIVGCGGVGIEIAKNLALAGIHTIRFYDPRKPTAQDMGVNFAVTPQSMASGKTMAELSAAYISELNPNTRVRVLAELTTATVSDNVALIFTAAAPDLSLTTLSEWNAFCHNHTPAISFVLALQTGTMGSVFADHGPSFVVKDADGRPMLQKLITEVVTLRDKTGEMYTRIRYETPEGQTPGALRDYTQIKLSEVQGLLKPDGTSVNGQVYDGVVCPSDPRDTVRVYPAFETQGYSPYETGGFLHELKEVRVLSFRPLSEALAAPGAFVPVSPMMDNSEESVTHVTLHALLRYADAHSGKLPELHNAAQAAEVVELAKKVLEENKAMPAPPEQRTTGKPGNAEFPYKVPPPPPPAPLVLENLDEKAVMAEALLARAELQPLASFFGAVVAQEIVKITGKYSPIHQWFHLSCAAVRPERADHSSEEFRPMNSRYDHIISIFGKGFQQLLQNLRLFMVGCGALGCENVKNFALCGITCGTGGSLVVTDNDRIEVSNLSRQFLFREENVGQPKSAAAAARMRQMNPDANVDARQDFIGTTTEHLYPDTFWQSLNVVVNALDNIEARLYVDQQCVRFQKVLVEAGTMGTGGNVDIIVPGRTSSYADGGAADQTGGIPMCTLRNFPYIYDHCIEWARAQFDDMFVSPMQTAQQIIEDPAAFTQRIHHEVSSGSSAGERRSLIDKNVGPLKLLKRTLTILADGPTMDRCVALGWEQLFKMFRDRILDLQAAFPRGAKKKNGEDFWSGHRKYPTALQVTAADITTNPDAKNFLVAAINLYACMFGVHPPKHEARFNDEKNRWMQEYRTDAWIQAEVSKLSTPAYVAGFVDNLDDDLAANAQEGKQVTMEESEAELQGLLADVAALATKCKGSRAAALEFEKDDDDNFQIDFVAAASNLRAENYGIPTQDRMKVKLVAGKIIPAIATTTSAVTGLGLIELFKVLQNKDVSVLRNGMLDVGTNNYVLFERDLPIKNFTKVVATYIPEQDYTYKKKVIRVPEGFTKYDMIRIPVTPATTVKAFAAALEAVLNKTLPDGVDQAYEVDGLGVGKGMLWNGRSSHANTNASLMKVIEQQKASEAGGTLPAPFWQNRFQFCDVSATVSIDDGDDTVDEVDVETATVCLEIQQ

[3] = biological target: AMP-activated protein kinase, AMPK (Homo sapiens) (UniProt P54646+O43741+P54619+Q9UGJ0+Q9Y478+Q13131+Q9UGI9); assay: AMP-dependent Kinase enzyme assay. An in vitro enzyme assay that detects ADP turnover that is directly proportional to AMPK activity. This uses naive AMPK that is activated during the assay with MK-8722; type: functional; conditions: 30 µM
[4] = biological target: Sialic acid-binding Ig-like lectin 9 (Homo sapiens) (UniProt Q9Y336); assay: Hs-Siglec9 ALPHAscreen SOP 20170721; conditions: 10 µM
Trypanosoma cruzi = assay: Trypanosoma cruzi phosphomannomutase and mannose-1-phosphate guanylyltransferase assay; type: functional; conditions: 10 µM
[5] = biological target: T2, Arginase-2, mitochondrial (Homo sapiens) (UniProt P78540); assay: in vitro enzyme assay to detect the production of urea directly proportional to the activity of Arginase II; type: functional; conditions: 33.3 µM; note: in the data most compounds retested in dose-response had high values
T2 sequence (whole entry): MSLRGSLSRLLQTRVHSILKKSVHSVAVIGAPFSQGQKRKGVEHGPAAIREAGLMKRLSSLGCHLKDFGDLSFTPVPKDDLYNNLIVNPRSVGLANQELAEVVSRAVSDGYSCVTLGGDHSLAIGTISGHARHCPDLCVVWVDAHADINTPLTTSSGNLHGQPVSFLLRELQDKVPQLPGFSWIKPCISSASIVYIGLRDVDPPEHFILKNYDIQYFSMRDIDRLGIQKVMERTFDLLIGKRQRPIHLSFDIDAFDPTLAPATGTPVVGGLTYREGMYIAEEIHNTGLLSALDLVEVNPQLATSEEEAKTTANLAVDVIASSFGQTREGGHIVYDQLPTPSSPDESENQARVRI

[6] = biological target: T3, Proteasome subunit beta (Trypanosoma cruzi) (UniProt O96673); assay: Trypanosoma cruzi proteasome chymotrypsin-like activity (TcProtChymo) assay.; note: in the data most compounds retested in dose-response had high values; type: functional; conditions: 9.37 µM
T3 sequence (whole entry): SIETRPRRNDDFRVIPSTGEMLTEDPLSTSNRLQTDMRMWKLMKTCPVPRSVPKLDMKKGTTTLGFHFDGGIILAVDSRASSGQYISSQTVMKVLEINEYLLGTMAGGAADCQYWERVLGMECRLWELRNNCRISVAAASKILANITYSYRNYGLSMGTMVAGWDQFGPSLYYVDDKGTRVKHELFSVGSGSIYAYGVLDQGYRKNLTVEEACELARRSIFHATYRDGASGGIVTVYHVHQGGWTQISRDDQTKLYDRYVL

Homo sapiens = species: Homo sapiens; assay: To identify inhibition of the IFN signalling (Jak-Stat) pathway via expression of an eGFP reporter gene under the control of an IFN-stimulated response element (ISRE) containing MxA promoter.; type: functional; conditions: 30 µM
[7] = biological target: T4, Tyrosyl-tRNA synthetase, putative (Trypanosoma cruzi (strain CL Brener)) (UniProt Q4DSP6); assay: Trypanosoma cruzi tyrosyl tRNA synthetase (TcYRS) _High Tyrosine SOP; type: functional; conditions: 30 µM; note: in the data most compounds retested in dose-response had high values
T4 sequence (whole entry): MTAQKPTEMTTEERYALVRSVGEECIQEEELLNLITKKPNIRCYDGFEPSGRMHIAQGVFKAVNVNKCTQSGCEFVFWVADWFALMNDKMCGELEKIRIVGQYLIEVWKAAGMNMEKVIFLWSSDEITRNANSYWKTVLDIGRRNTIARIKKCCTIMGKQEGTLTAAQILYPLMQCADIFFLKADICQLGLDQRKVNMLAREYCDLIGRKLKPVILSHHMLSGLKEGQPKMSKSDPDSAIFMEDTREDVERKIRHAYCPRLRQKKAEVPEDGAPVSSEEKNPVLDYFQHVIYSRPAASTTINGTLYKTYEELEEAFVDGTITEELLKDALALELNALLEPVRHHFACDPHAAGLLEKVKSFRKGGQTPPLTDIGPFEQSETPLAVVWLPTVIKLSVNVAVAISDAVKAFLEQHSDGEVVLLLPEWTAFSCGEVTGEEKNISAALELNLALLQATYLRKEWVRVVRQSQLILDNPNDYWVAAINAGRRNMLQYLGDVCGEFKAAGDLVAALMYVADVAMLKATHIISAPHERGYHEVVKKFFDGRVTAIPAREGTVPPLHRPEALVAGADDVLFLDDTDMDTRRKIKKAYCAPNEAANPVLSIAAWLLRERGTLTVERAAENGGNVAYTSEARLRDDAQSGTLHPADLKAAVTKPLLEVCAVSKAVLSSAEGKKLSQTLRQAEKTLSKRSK

[8] = biological target: T4, Tyrosyl-tRNA synthetase, putative (Trypanosoma cruzi (strain CL Brener)); assay: Trypanosoma cruzi tyrosyl tRNA synthetase (TcYRS) SOP; type: functional; conditions: 30 µM
[9] = biological target: Chromo domain-containing protein 1 (Saccharomyces cerevisiae (strain ATCC 204508 / S288c) (Baker's yeast)) (UniProt P32657); assay: ScCHD-1 Enzyme Inhibition Assay; type: functional; conditions: 30 µM; note: in the data most compounds retested in dose-response had high values
Chromo domain-containing protein 1 (Saccharomyces cerevisiae (strain ATCC 204508 / S288c) (Baker's yeast)), sequence (P32657 whole entry, the tested form may be a part): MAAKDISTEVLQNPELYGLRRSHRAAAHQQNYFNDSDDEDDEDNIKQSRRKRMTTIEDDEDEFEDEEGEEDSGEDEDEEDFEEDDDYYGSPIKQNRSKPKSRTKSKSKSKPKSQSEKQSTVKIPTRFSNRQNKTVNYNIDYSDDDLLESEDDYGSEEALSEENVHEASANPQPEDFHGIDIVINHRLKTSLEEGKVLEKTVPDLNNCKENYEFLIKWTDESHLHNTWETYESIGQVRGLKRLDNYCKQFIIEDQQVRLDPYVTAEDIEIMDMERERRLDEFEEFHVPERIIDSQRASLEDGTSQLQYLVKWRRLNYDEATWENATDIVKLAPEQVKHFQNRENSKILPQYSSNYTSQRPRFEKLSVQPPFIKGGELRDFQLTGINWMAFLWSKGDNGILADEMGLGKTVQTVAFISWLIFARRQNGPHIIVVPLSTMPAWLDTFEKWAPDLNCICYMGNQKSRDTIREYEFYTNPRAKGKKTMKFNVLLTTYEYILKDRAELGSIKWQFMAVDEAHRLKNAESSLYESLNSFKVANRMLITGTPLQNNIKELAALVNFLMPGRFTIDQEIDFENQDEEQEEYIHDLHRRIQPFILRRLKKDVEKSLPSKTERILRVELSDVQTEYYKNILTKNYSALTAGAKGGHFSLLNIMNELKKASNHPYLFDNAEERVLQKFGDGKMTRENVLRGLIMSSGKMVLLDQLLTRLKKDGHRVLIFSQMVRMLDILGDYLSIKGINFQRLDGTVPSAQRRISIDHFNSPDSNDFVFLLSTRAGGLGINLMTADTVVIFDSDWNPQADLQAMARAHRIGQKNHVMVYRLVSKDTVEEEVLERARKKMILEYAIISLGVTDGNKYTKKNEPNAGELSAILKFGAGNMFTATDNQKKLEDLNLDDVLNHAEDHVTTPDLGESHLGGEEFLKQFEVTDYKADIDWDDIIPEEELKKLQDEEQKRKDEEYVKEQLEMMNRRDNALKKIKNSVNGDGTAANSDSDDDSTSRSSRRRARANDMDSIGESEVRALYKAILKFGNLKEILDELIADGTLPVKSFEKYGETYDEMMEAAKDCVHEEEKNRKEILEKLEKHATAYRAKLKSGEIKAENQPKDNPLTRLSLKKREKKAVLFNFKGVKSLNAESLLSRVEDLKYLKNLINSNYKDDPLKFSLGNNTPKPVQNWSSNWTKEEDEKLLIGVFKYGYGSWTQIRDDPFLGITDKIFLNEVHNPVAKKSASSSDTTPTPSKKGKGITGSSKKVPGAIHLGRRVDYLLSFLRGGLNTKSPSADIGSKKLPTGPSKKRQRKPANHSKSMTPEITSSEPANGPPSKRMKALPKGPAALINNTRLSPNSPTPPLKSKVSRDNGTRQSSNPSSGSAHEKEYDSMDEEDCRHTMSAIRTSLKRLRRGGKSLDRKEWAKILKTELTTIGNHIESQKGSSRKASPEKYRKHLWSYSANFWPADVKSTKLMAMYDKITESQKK

Sialic acid-binding Ig-like lectin 9 (Homo sapiens), sequence (Q9Y336 whole entry): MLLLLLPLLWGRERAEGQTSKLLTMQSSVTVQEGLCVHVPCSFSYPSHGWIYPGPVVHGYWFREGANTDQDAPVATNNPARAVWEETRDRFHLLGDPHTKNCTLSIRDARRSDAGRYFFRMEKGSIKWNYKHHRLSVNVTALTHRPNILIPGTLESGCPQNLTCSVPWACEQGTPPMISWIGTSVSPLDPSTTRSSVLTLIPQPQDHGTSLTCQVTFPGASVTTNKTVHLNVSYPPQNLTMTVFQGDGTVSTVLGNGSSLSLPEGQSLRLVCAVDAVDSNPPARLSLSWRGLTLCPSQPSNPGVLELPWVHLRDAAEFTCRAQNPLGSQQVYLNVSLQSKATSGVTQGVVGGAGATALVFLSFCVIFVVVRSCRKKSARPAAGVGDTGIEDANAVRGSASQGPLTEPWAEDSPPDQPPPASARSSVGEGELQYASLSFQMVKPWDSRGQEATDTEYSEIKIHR
Protein translocase subunit SecA (Escherichia coli (strain K12)), sequence (P10408 whole entry): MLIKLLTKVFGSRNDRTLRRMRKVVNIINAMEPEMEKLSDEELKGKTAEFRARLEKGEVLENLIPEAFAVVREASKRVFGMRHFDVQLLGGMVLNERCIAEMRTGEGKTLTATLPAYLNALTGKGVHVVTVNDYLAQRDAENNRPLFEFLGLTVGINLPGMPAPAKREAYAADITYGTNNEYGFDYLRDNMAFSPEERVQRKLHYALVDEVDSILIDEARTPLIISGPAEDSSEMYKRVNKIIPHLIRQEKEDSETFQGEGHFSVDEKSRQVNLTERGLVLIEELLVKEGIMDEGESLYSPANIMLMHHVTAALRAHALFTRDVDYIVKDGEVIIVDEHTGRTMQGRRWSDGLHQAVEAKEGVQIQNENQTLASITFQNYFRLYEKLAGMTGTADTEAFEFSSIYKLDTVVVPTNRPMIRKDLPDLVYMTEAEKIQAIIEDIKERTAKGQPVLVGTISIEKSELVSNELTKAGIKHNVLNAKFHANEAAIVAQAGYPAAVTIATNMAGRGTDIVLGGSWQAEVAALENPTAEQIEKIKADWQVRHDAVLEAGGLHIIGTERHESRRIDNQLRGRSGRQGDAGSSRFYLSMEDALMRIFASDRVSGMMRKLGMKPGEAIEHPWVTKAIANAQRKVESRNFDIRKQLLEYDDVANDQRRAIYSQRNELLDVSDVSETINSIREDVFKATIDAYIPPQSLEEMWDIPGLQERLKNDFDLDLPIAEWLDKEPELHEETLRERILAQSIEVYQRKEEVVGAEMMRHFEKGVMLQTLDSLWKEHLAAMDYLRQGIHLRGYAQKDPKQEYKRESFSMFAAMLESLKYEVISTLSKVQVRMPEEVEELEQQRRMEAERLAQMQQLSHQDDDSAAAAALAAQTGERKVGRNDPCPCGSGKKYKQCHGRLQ

SMILES | Percent Effect [1] [%] | Percent Effect [2] [%] | Percent Effect [3] [%] | Percent Effect [4] [%] | Percent Effect (Trypanosoma cruzi) [%] | Percent Effect [5] [%] | Percent Effect [6] [%] | Percent Effect (Homo sapiens) [%] | Percent Effect [7] [%] | Percent Effect [8] [%] | Percent Effect [9] [%]
COCc1nc(C(=O)N2CCCCC2Cn2cccn2)cs1 (configuration not stated) | -1.64 | -7.89 | -1.7 | -2.08 | 6.82 | -3.24 | -0.761 | -20.6 | 0.493 | 3.7 | 3.28
Cc1ccc(CNC(=O)CN2C=Nc3ccccc3S2(=O)=O)s1 | -3.17 | 21.1 | -5.67 | -1.55 | 6.07 | -0.36 | 3.98 | 9.85 | 10.3 | 23.5 | -6.54
CN(Cc1ccsc1)C(=O)c1cccc(S(=O)(=O)NC(C)(C)C)c1 | -1.82 | 23.4 | -6.77 | -1.29 | 3 | -3.56 | 12 | 18.1 | 6.8 | 12.2 | -7.59
COc1c(CNCC(c2cccc(F)c2)N(C)C)c(C(C)C)nn1C (configuration not stated) | -2.21 | 5.2 | -2.29 | -6.06 | 4.6 | -3.16 | 4.61 | 5.62 | 0 | 9.41 | -5.27
CCN(CCn1cccn1)Cc1nc(-c2ccccc2F)oc1C | -1.08 | -6.94 | -5.26 | -5.94 | -0.68 | -0.883 | 5.61 | 7.62 | 1.05 | 0 | 2.51
CCCSCC(=O)Nc1ncn(CC(=O)NCc2ccccc2)n1 | -2.05 | 8 | -1.58 | 7.45 | 3.6 | 13.5 | 12.9 | 4.31 | 6.01 | 16.1 | -6.22
Cc1cc(C)n(CCCNC(=O)C(C)NC(=O)c2ccccc2Cl)n1 (configuration not stated) | -2.06 | 5.26 | 4.16 | -4.01 | -2.63 | 0 | 6.81 | -13.1 | 5.32 | 10.4 | -5.43
Cc1cnn(CCNCC(O)COc2ccc(C#N)cc2)c1 (configuration not stated) | -4.77 | 15.2 | -8.43 | 8.11 | 1.42 | 2.28 | 8.44 | -3.4 | 5.42 | 13.9 | -5.58
Cc1nn(C)c2sc(C(=O)N3CCCC(n4ccnc4C)C3)cc12 (configuration not stated) | -3.87 | 7.89 | 3.55 | 2.66 | 2.82 | -5.92 | 8.92 | 24.3 | 4.25 | 5.2 | -4.45
O=C(NCc1cccc(F)c1)N1CCC2(CC(=O)N(c3ccsc3)C2)C1 (configuration not stated) | -3.47 | 8.11 | -0.642 | -0.223 | 1.95 | 0.833 | 15.1 | -5.74 | 9.9 | 15.8 | -4.87
N#CCSCCCN1CCN(C(=O)c2ccc(Cl)cc2)CC1 | -6.76 | -8.22 | 6.65 | -5.18 | -3.37 | -25.9 | -2.83 | 4.5 | -2.08 | -3.7 | 7.74
O=S(=O)(Cc1ccccc1F)NCCN1CCOCC1 | -4.08 | 8 | -0.989 | -5.08 | -3.02 | -1.04 | 12.6 | -12.7 | -1.64 | 6.17 | -1.76
O=C(NCCOc1ccc(F)c(F)c1)NCc1cccc(CO)c1 | -2.53 | 2.7 | 1.53 | 4.96 | 1.16 | -2.38 | 15.2 | 19.7 | -0.529 | 7.32 | -4.04
Cn1cnnc1C1CCCN(C(=O)NCCc2ccccc2F)C1 (configuration not stated) | -3 | 10.4 | -0.267 | -7.57 | 5.97 | 6.53 | 6.71 | 11.1 | 3.81 | 14.1 | -9.4
CCc1cnc(CN(C(C)=O)C2CCN(CCc3cccs3)C2)o1 (configuration not stated) | -3.22 | 13.2 | 0.738 | -12.5 | -4.95 | 2.16 | 21.6 | 4.61 | 7.39 | 6.17 | -8.12
Cc1nc(CN2CCCN(C(=O)C(C)OCC3CC3)CC2)cs1 (configuration not stated) | -1.24 | 3.8 | 0.098 | 0.839 | 3.38 | 0.215 | 10.6 | 4.67 | 3.12 | 2.53 | -18.2
COCCc1noc(CN2CCc3nn(C(C)C)c(=O)cc3C2)n1 | -3.44 | 18.4 | -7.36 | -6.23 | -4.58 | 0.719 | 6.18 | 6.48 | 5.42 | 11.1 | -11.2
CCN(Cc1ccco1)C(=O)c1cc(OC)c2c(c1)OCCO2 | -1.97 | -2.63 | 6.68 | 5.11 | -0.487 | 3.55 | 9.88 | -7.24 | 0 | 2.6 | -1.38
COCCn1cc2c(n1)C(CNCc1ccco1)OCC2 (configuration not stated) | -7.4 | -2.7 | 0.854 | 9.04 | -0.781 | 0.833 | 18 | 13.2 | 3.96 | -3.66 | -1.08
CCOc1cccc(NS(=O)(=O)c2cc(C)c(C(=O)O)s2)c1 | -6.74 | 8.11 | -13.3 | 45.6 | 7.72 | 19.1 | 6.27 | -0.127 | -10.8 | -3.7 | -13.9
CN1CCC(c2cccc(Cc3ccc(F)cc3)n2)CC1 | -4.16 | -1.35 | 11.1 | -2.02 | 0.395 | -6.26 | 6.08 | 2.47 | 2.15 | -1.3 | -7.17
Cc1nc(C2CCCN(C(=O)c3cnn(C(C)(C)C)c3)C2)no1 (configuration not stated) | -11.7 | 16.5 | -6.15 | -0.567 | 4.82 | -1.07 | 2.74 | -0.962 | 4.17 | 12.7 | -34.2
